PubChem BioAssay (NCI)
Compounds without any hit were thinned out: in the full panel of roughly 83,000, 20% have a hit.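 Each cell line was grown in a 96-well plate and treated with one concentration of compound for 48 hours. Values below 10 were considered active.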 Values without a mark were called inactive. Calls of active or inactive are those of the source.

test system: HL-60(TB) leukemia; assay: NCI-60 one-dose screen, 48 h (100 = growth as untreated, 0 = no growth, -100 = all killed); settings: 10 µM unless noted

Row | Structure (SMILES) | growth
1 | CC1(C)[C@H](O)CC[C@]2(C)[C@@H]1CC[C@@]13C[C@@H](CC[C@H]12)[C@@](O)(CO)C3 | 106%
2 | N#Cc1ccc(-c2ccc(-c3cccs3)o2)cc1F | 89.3%
3 | CC12CCC3c4ccc(O)cc4CCC3C1CCC2=O (stereo not given) | 79.4%
4 | CN(C)CCOc1cccc(NC2=C(Cl)C(=O)C(Nc3cccc(OCCN(C)C)c3)=C(Cl)C2=O)c1 | -51% (active)
5 | Cc1cc(-c2cc(O)ccc2Cl)cc2nnc(Nc3ccc(OCCN4CCCC4)cc3)nc12 | -63.5% (active)
6 | Nc1c2c(c(O)c3c1=C(CO)C=N3)=NCCS2 | -33.7% (active)
7 | CC(=O)c1ccc2c3c(n(C)c2c1)CCCC3 | 93.1%
8 | CN1CCN(c2ccc(/C=C/C(=O)c3ccc(O)cc3)cc2)CC1 | 115%
9 | CCN(CC)CCCC(Cc1ccccc1)Nc1c2ccc(Cl)cc2nc2ccc(OC)cc12 (stereo not given) | 19.5%
10 | COc1ccc(/C=C2\CS(=O)(=O)C/C(=C\c3ccc(OC)cc3)C2=O)cc1 | -29.8% (active)
11 | C=C1C(=O)O[C@H]2[C@H]1CC/C(C(=O)Nc1ccc(OC)c(C(N)=O)c1O)=C\CC[C@@]1(C)O[C@@H]21 | 0.316% (active)
12 | COc1ccn2c(C(C)=O)cc(C(=O)c3ccc4c(c3)Sc3ccccc3N4)c2c1 | -9.97% (active)
13 | CC1(C)CC[C@]23CC[C@]4(C)[C@H](CC[C@@H]5[C@@]6(C)C/C(=C/c7ccncc7)C(=O)C(C)(C)[C@@H]6CC[C@]54C)[C@H]2[C@H]1OC3 | 61%
14 | COC1=CC(=O)c2c(O)c3c(c(O)c2C1=O)CC(C)(O)OC3 (stereo not given) | -57.1% (active)
15 | C=C(C)[C@@H]1CC[C@]2(C(=O)NCCNCCNCCN)CC[C@]3(C)[C@H](CC[C@@H]4[C@@]5(C)CC[C@H](O)C(C)(C)[C@@H]5CC[C@]43C)[C@@H]12 | -24% [100 µM] (active)
16 | O=C(/C(=C\c1c(-c2ccccc2)[nH]c2ccccc12)S(=O)(=O)c1ccccc1)c1ccccc1 | -18.2% (active)
17 | C=CCN=c1sc(-c2ccc3ccccc3c2)cn1NC(=O)c1cc2ccc1CCc1ccc(cc1)CC2 | 49.2%
18 | COc1ccc2cc(-c3ccc(-c4ccc(C(=N)N)cc4)s3)ccc2c1 | 100%
19 | CCCCCCCC/C=C/CCCCCCCC1=NC(C)(C)CN1CCO | -61.5% (active)
20 | Cc1nc2cc(Nc3nc(Nc4ccc(F)cc4)nc(-c4cccs4)n3)ccc2n1Cc1ccccc1 | 28.1%

Row | Structure (SMILES) | growth
21 | O=C1NC(=C(Cl)Cl)/C(=N/S(=O)(=O)N2CCCCC2)N1 | -70.3% (active)
22 | COc1ncnc2[nH]cc(CN3CCN(c4ccc(F)cc4)CC3)c12 | 101%
23 | CCOC(=O)c1c(C)n(-c2ccc(Cl)cc2)c2ccc(OC(=O)/C=C/c3ccccc3)cc12 | 57.1%
24 | COc1ccc2c(ccc[n+]2C)c1 | 132%
25 | O=[N+]([O-])c1c(F)cccc1Nc1cccc(F)c1 | 100%
26 | COc1cc2nnc3c4cccnc4[nH]c3c2cc1OC | -54.3% (active)
27 | COc1cc2c(cc1OC)C(Sc1ccc(SC)cc1)c1c(nc(N)c(C#N)c1N)O2 (stereo not given) | -52.9% (active)
28 | COC(=O)[C@H](C)NC(=O)[C@@H](OC)[C@@H]1Cc2cc3cc(OC4CC(OC5CC(O)C(O)C(C)O5)C(O)C(C)O4)c(C)c(O)c3c(O)c2C(=O)[C@H]1OC1CC(OC2CC(OC3CC(C)(O)C(O)C(C)O3)C(O)C(C)O2)C(O)C(C)O1 (stereo not given in full) | 20.8%
29 | O=C1/C(=C/c2cn(-c3ccccc3)nc2-c2ccccc2)SC(=S)N1C1CCCCC1 | 116%
30 | NS(=O)(=O)c1ccc(-n2nc(-c3ccc(Cl)cc3)c3ccccc3c2=O)cc1 | 95.2%
31 | CN1C2CCC1/C(=C\c1ccc(Cl)cc1)C1=C2[C@@H](c2ccc(Cl)cc2)C(C#N)=C(N)O1 (stereo not given in full) | 81.8%
32 | O=C(COc1ccc(Cl)cc1Cl)N1N=C(c2ccc(Cl)cc2Cl)CC1(O)c1cc(F)c(Cl)cc1Cl (stereo not given) | -97.5% (active)
33 | Cc1ccc(/C(C#N)=C/c2ccc3c(c2)OCO3)cc1 | 67.5%
34 | CC1O[C@@H]2C[C@@](O)([C@H]1O)n1c3ccccc3c3c4c(c5c6ccccc6n2c5c31)C(=O)NC4=O (stereo not given in full) | 66.6%
35 | CN(C)Cc1cc(C(C)(C)CC(C)(C)C)ccc1O | 94.4%
36 | COc1cc(C2C(C(=O)c3cccs3)=C(O)C(=O)N2CCN2CCOCC2)cc(OC)c1OC (stereo not given) | 120%
37 | Nc1ccccc1-c1cc2c(c3c1[nH]c1ccccc13)CCCCC2 | 91.6%
38 | CCCCCCCCCCCCCCCC(=O)O[C@@H]1[C@@H](O)[C@@H](O)C([C@H](NC(=O)[C@@H]2C[C@@H](CCC)CN2C)[C@H](C)Cl)O[C@@H]1SC (stereo not given in full) | 98.6%
39 | O=C(N=Nc1c(Cl)c(O)c2ccccc2c1O)C(=O)Nc1cccc(C(F)(F)F)c1 | 6.33% (active)
40 | CCOC(=O)c1c(NC(=O)c2ccc(C(C)(C)C)cc2)sc2cc(O)ccc12 | 67%
